Data as given in ChEMBL document CHEMBL4513141, “CO-ADD screening of NIH (USA) - Clinical Collection” (2021).
Results with a measured potency or affinity are listed apart.

Key:
Klebsiella pneumoniae = conditions: Concentration 20 uM; ASSAY_TEST Inhibition of Bacterial Growth; detection method Absorption (OD600); MEDIA CAMHB; plate type 384well; NBS; CORNING #3640; time 18 hr
Candida albicans = conditions: 20 µM
Cryptococcus neoformans = conditions: Concentration 20 uM; ASSAY_TEST Inhibition of Fungal Growth; detection method Resazurin; Absorption (OD600-OD570); plate type 384well; NBS; CORNING #3640

CC(C(=O)[O-])c1ccc(CC2CCCC2=O)cc1.[Na+] (centres undefined) [LOXOPROFEN SODIUM]
Inhibition (Klebsiella pneumoniae): 6.48% | Inhibition (Candida albicans): 2.26% | Inhibition (Cryptococcus neoformans): -10.19%

CC(C)NCC(O)c1cc(O)cc(O)c1 (centres undefined) [METAPROTERENOL]
Inhibition (Klebsiella pneumoniae): 7.02% | Inhibition (Candida albicans): 1.29% | Inhibition (Cryptococcus neoformans): 0.32%

Cc1nc(=O)c2cc(CN(C)c3ccc(C(=O)N[C@@H](CCC(=O)O)C(=O)O)s3)ccc2[nH]1 [RALTITREXED]
Inhibition (Klebsiella pneumoniae): 9.17% | Inhibition (Candida albicans): 2.26% | Inhibition (Cryptococcus neoformans): -0.58%

Cl.O.O=C1N(c2ccccc2)c2ccccc2C1(Cc1ccncc1)Cc1ccncc1
Inhibition (Klebsiella pneumoniae): 9.02% | Inhibition (Candida albicans): 3.32% | Inhibition (Cryptococcus neoformans): -6.67%

Cl.Nc1c2c(nc3ccccc13)CCCC2 [TACRINE HYDROCHLORIDE]
Inhibition (Klebsiella pneumoniae): 15.67% | Inhibition (Candida albicans): 1.65% | Inhibition (Cryptococcus neoformans): -5.28%

CN1C(=O)CC[C@H]1c1cccnc1 [COTININE]
Inhibition (Klebsiella pneumoniae): 5.32% | Inhibition (Candida albicans): 4.46% | Inhibition (Cryptococcus neoformans): -1.87%

CC(=O)CCCCn1c(=O)c2c(ncn2C)n(C)c1=O [PENTOXIFYLLINE]
Inhibition (Klebsiella pneumoniae): 12.41% | Inhibition (Candida albicans): 2.65% | Inhibition (Cryptococcus neoformans): -7.44%

Cl.NC1CCN(c2cccc(Cl)n2)CC1
Inhibition (Klebsiella pneumoniae): 7.75% | Inhibition (Candida albicans): 2.49% | Inhibition (Cryptococcus neoformans): 0.18%

CCCc1nc2c(C)cc(-c3nc4ccccc4n3C)cc2n1Cc1ccc(-c2ccccc2C(=O)O)cc1
Inhibition (Klebsiella pneumoniae): 15% | Inhibition (Candida albicans): 1.9% | Inhibition (Cryptococcus neoformans): -31%

CC(C)(C)NC[C@H](O)COc1nsnc1N1CCOCC1.O=C(O)/C=C\C(=O)O [TIMOLOL MALEATE]
Inhibition (Klebsiella pneumoniae): 6.73% | Inhibition (Candida albicans): -1.73% | Inhibition (Cryptococcus neoformans): -3.81%

C=C1/C(=C\C=C2/CCC[C@]3(C)[C@@H]([C@H](C)/C=C/[C@@H](O)C4CC4)CC[C@@H]23)C[C@@H](O)C[C@@H]1O [CALCIPOTRIENE]
Inhibition (Klebsiella pneumoniae): 16.21% | Inhibition (Candida albicans): 0.06% | Inhibition (Cryptococcus neoformans): 0.21%

CN1CCN(CCCN2c3ccccc3Sc3ccc(C(F)(F)F)cc32)CC1.Cl.Cl [TRIFLUOPERAZINE HYDROCHLORIDE]
Inhibition (Klebsiella pneumoniae): 10.06% | Inhibition (Candida albicans): 2.94% | Inhibition (Cryptococcus neoformans): -7.04%

CC(=O)NCCCCCCNC(C)=O [HEXAMETHYLENEBISACETAMIDE]
Inhibition (Klebsiella pneumoniae): 1.97% | Inhibition (Candida albicans): 0.48% | Inhibition (Cryptococcus neoformans): -6.53%

CS(=O)(=O)O.Cc1ccc(NC(=O)c2ccc(CN3CCN(C)CC3)cc2)cc1Nc1nccc(-c2cccnc2)n1 [IMATINIB MESYLATE]
Inhibition (Klebsiella pneumoniae): 14.57% | Inhibition (Candida albicans): 2.45% | Inhibition (Cryptococcus neoformans): 9.11%

CCC(C)(C)/N=C(\NC#N)Nc1cccnc1
Inhibition (Klebsiella pneumoniae): -0.95% | Inhibition (Candida albicans): 3.82% | Inhibition (Cryptococcus neoformans): -26.21%

CN1CCC(=C2c3ccccc3CCc3sccc32)CC1.O=C(O)/C=C\C(=O)O
Inhibition (Klebsiella pneumoniae): 13.2% | Inhibition (Candida albicans): 3.52% | Inhibition (Cryptococcus neoformans): -10.62%

NCC(=O)CCC(=O)O [AMINOLEVULINIC ACID]
Inhibition (Klebsiella pneumoniae): 13.51% | Inhibition (Candida albicans): 0.21% | Inhibition (Cryptococcus neoformans): -6.69%

Sc1ncnc2nc[nH]c12 [MERCAPTOPURINE ANHYDROUS]
Inhibition (Klebsiella pneumoniae): 7.84% | Inhibition (Candida albicans): 11.2% | Inhibition (Cryptococcus neoformans): -0.87%

CC(=O)Nc1ccc(CC(=O)O)cc1 [ACTARIT]
Inhibition (Klebsiella pneumoniae): 4.76% | Inhibition (Candida albicans): -0.65% | Inhibition (Cryptococcus neoformans): 4.09%

CC(C)NCC(O)COc1ccc(COCCOC(C)C)cc1.CC(C)NCC(O)COc1ccc(COCCOC(C)C)cc1.O=C(O)/C=C/C(=O)O (centres undefined) [BISOPROLOL FUMARATE]
Inhibition (Klebsiella pneumoniae): 12.19% | Inhibition (Candida albicans): 0.23% | Inhibition (Cryptococcus neoformans): -4.67%

CCOC(=O)[C@H](CCc1ccccc1)N[C@@H](C)C(=O)N1[C@H](C(=O)O)C[C@@H]2CCC[C@@H]21
Inhibition (Klebsiella pneumoniae): 20.74% | Inhibition (Candida albicans): 1.9% | Inhibition (Cryptococcus neoformans): -1.7%

CN(C)C(=O)Oc1ccc[n+](C)c1.[Br-] [PYRIDOSTIGMINE BROMIDE]
Inhibition (Klebsiella pneumoniae): 3.02% | Inhibition (Candida albicans): 1.97% | Inhibition (Cryptococcus neoformans): -8.97%

Cl.O.c1cnc(N2CCN(Cc3ccc4c(c3)OCO4)CC2)nc1
Inhibition (Klebsiella pneumoniae): 3.33% | Inhibition (Candida albicans): 3.11% | Inhibition (Cryptococcus neoformans): -7.46%

Nc1ccc2cn[nH]c2c1
Inhibition (Klebsiella pneumoniae): 2.93% | Inhibition (Candida albicans): 4.22% | Inhibition (Cryptococcus neoformans): 6.83%

Nc1c2c(nc3c1CCC3)CCCC2 [IPIDACRINE]
Inhibition (Klebsiella pneumoniae): 15% | Inhibition (Candida albicans): 3.22% | Inhibition (Cryptococcus neoformans): -0.69%

CN(CCOc1ccc(NS(C)(=O)=O)cc1)CCc1ccc(NS(C)(=O)=O)cc1 [DOFETILIDE]
Inhibition (Klebsiella pneumoniae): 7.49% | Inhibition (Candida albicans): 2.12% | Inhibition (Cryptococcus neoformans): -1.31%

COC(=O)C1=C(C)NC(C)=C(C(=O)O[C@@H]2CCCN(Cc3ccccc3)C2)[C@@H]1c1cccc([N+](=O)[O-])c1.Cl
Inhibition (Klebsiella pneumoniae): -2.17% | Inhibition (Candida albicans): 3.91% | Inhibition (Cryptococcus neoformans): -18.39%

CCOC(=O)C1=C(C)NC(C)=C(C(=O)OC)C1c1cccc([N+](=O)[O-])c1 (centres undefined) [NITRENDIPINE]
Inhibition (Klebsiella pneumoniae): 3.96% | Inhibition (Candida albicans): 3.79% | Inhibition (Cryptococcus neoformans): -6.79%
